Where “and” joins values, the source holds several entries; their conditions need not be identical. Equal values may be shown once. Potency and affinity values are given separately.
Tests used:
Klebsiella pneumoniae = settings: Concentration 20 uM, ASSAY_TEST Inhibition of Bacterial Growth, detection method Absorption (OD600), MEDIA CAMHB, plate type 384well, NBS, CORNING #3640, time 18 hr
Candida albicans = settings: 20 µM
Cryptococcus neoformans = settings: Concentration 20 uM, ASSAY_TEST Inhibition of Fungal Growth, detection method Resazurin, Absorption (OD600-OD570), plate type 384well, NBS, CORNING #3640

Row | SMILES | Inhibition (Klebsiella pneumoniae) [%] | Inhibition (Candida albicans) | Inhibition (Cryptococcus neoformans) [%] | Inhibition (Klebsiella pneumoniae; 20 µM) | Inhibition (Cryptococcus neoformans; 20 µM)
1 | CN(CCO)CC(O)Cn1cnc2c1c(=O)n(C)c(=O)n2C.O=C(O)c1cccnc1 (centres undefined) [XANTHINOL NIACINATE] | 12.07 | 0.26% | -2.36 | – | –
2 | CC(Cc1ccccc1)(NC(=O)CN)c1ccccc1.Cl (centres undefined) [REMACEMIDE HYDROCHLORIDE] | 8.63 | 4.18% | -7.79 | – | –
3 | CCCC(=O)Nc1ccc(OCC(O)CNC(C)C)c(C(C)=O)c1.Cl (centres undefined) [ACEBUTOLOL HYDROCHLORIDE] | 19.26 | 1.82% | -1.83 | – | –
4 | C[C@]12CCC(=O)C=C1CC[C@@H]1[C@@H]2[C@@H](O)C[C@@]2(C)[C@H]1CC[C@]2(O)C(=O)CO [HYDROCORTISONE] | 5.06 | 1.65% | -3.64 | – | –
5 | CCOC(=O)OC(C)OC1=C(C(=O)Nc2ccccn2)N(C)S(=O)(=O)c2ccccc21 (centres undefined) [AMPIROXICAM] | 12.2 | 0.25% | -3.23 | – | –
6 | Nc1nc(Cl)nc2c1ncn2[C@@H]1O[C@H](CO)[C@@H](O)[C@H]1O | 2.26 | 4.78% | 0.98 | – | –
7 | C#C[C@]1(O)CC[C@H]2[C@@H]3CCc4cc(OC)ccc4[C@H]3CC[C@@]21C [MESTRANOL] | 4.28 | 4.15% | -7.53 | – | –
8 | CCCc1nc(C(C)(C)O)c(C(=O)OCc2oc(=O)oc2C)n1Cc1ccc(-c2ccccc2-c2nnn[nH]2)cc1 [OLMESARTAN MEDOXOMIL] | 5.33 | 4.08% | -0.73 | – | –
9 | NS(=O)(=O)c1cc2c(cc1C(F)(F)F)NC(Cc1ccccc1)NS2(=O)=O (centres undefined) [BENDROFLUMETHIAZIDE] | 6.67 | 3.76% | -1.07 | – | –
10 | CC(Oc1c(Cl)cccc1Cl)C1=NCCN1.Cl (centres undefined) [LOFEXIDINE HYDROCHLORIDE] | 6.35 | 2.12% | -0.75 | – | –
11 | O=C(O)CCNC(=O)c1ccc(N=Nc2ccc(O)c(C(=O)O)c2)cc1 | 9.82 | 4.41% | -5.87 | – | –
12 | CC[C@H](C)C(=O)O[C@H]1C[C@@H](C)C=C2C=C[C@H](C)[C@H](CC[C@@H]3C[C@@H](O)CC(=O)O3)[C@H]21 [LOVASTATIN] | 12.43 | 17.1% | -5.68 | – | –
13 | COc1cc(N)c(Cl)cc1C(=O)N[C@@H]1CCN(CCCOc2ccc(F)cc2)C[C@@H]1OC.O [(R,S)-CISAPRIDE MONOHYDRATE] | 7.83 | 1.98% | 3.24 | – | –
14 | CN(C)CCOC(c1ccc(Cl)cc1)c1ccccn1.O=C(O)/C=C\C(=O)O (centres undefined) [CARBINOXAMINE MALEATE] | 12.89 | 0.99% | 0.28 | – | –
15 | COc1ccc(C2CNC(=O)C2)cc1OC1CCCC1 (centres undefined) [ROLIPRAM] | 19.56 | 4.38% | -5.22 | – | –
16 | Cc1ccc(S(=O)(=O)NC(=O)NN2CCCCCC2)cc1 [TOLAZAMIDE] | -1.58 | -0.09% | -7.48 | – | –
17 | COC(=O)C1=C(C)NC(C)=C(C(=O)OCCN(C)Cc2ccccc2)C1c1cccc([N+](=O)[O-])c1.Cl (centres undefined) [NICARDIPINE HYDROCHLORIDE] | -5.88 | 0.94% | -9.15 | – | –
18 | CNC(=C[N+](=O)[O-])NCCSCc1ccc(CN(C)C)o1.Cl [RANITIDINE HYDROCHLORIDE] | 4.5 | 2.99% | 5.97 | – | –
19 | C[C@]12C[C@H](O)[C@H]3[C@@H](CCC4=CC(=O)CC[C@@]43C)[C@@H]1CC[C@@H]2C(=O)CO [CORTICOSTERONE] | 17.2 | 2.69% | -3.25 | – | –
20 | CCC[C@@H]1C[C@@H](C(=O)N[C@@H]([C@H]2O[C@H](SC)[C@H](O)[C@@H](O)[C@H]2O)[C@@H](C)O)N(C)C1.Cl.O [LINCOMYCIN HYDROCHLORIDE] | 17.37 | 4.06% | -3.42 | – | –
21 | CC(=O)NCCCCCCNC(C)=O [HEXAMETHYLENEBISACETAMIDE] | 1.97 | 0.48% | -6.53 | – | –
22 | Cl.NC[C@H]1CC[C@H](C(=O)Oc2ccc(CCC(=O)O)cc2)CC1 [CETRAXATE HYDROCHLORIDE] | 11.26 | 4.33% | -5.7 | – | –
23 | C[C@@H]1C[C@H]2[C@@H]3CCC4=CC(=O)C=C[C@]4(C)[C@@]3(F)[C@@H](O)C[C@]2(C)[C@@]1(O)C(=O)CO [DEXAMETHASONE] | – | 1.68% and 4.41% | – | -0.78% and 2.8% | -1.2% and -1.22%

— ChEMBL document CHEMBL4513141, “CO-ADD screening of NIH (USA) - Clinical Collection” (2021)
